Results taken from the OligoGym collection.

Target: INPP5F
Test: pooled miR-30 sensor sort-seq; sequence = guide strand
Details: shRNA
Note: reference of the scale not given here.

Sequence | sensor-assay potency score (higher = more potent)
TTCATTTGAAACTTGATTGGTC | 0.857
TAATCTTCTCTCTTCCTGCCTG | 0.168
TTAGTGTCTGAACATTCTCAAA | -1.6

Target: INVS
Test: as above
Details: shRNA

Sequence | sensor-assay potency score (higher = more potent)
TTAATATCTGGCAAACATCAGC | -0.861
TTATTTTCTATTAATATCTGGC | 0.295
TAGAAGAGAATGTCCATCTTGG | 0.67
TTGGTCAACTAGATCTACCCTT | 0.547
TTCGTGAGAACAACCATAGATT | -0.97
AACATCAGTAGCATCTACTTGA | 0.641
TTTGTTTTCTTCCTCTCGCTTT | 0.0611
TAAGACGTTATATTGCAGCTTT | 0.127
TTTTATTCACATCTGCTCCTGC | 0.562
TACTTGAGCATTATTTTCCAGT | -0.382
TTTAAAAACACTTTAACCGTTT | -0.562
TTTTAAAAACACTTTAACCGTT | -0.842

Target: IP6K3
Test: as above
Details: shRNA

Sequence | sensor-assay potency score (higher = more potent)
TTACACTTGTCCACCAGTCTTG | -0.0833
TTTTCTTCCATAGTACTTGTCT | 0.567
ATATTTACACTTGTCCACCAGT | -0.684
TATTTGAGATCTATAGCCCAGA | -0.584
TTGTTCTCTGGGTACTCGGAGC | -1.42
TAGATGACAAGGAGAGAGCTGG | -0.213
TTCATAGAACCTCTGCTCCCGG | -0.506
TTTTCCAGCAACAAGAACCGAT | -0.15
TGACACTACATTTTCCAGCAAC | -1.2
TACACTTGTCCACCAGTCTTGT | -0.242
TTCTTCCATAGTACTTGTCTTT | -1.16
TTGCAGAGAAAGTACTTCTTAT | -0.832

Target: IPO11
Test: as above
Details: shRNA

Sequence | sensor-assay potency score (higher = more potent)
TTTGTAGTAGAACTCGACCCAT | -0.362
TATCTCTACACACATTATCTGT | -0.812
TTAACTTCAAAGTTGTAGCTGT | 0.668
TTGTTCTCCTAGCATCTCCTGC | -0.927
TTCTTTAATAGCATCATCTGAA | -0.198
TTCCACAACCTTGAGCACCTGA | 0.832
TAAATCTTGATCTTGAAGCAAG | -0.725
TTGTAGTAGAACTCGACCCATA | -0.751
TAATTCTAAACCATCTTCCAGA | -0.364
TAGCTGGGTGACAATCTCCGTA | -0.584
TAACAGGAAACTAAGCAGCTAT | -0.294
TATACTTCTACTGCATTCCAGA | -0.431
